# Screening results: PubChem BioAssay, Broad Institute
# U2OS ROS induce = ROS inducers in U2OS cancer cells, primary screen, cell-based, H2DCF-DA fluorescence; U2OS ROS induction; ROS induction (% of piperlongumine), % at 10 µM; hit rate 2% among 46,000; in the data active = ROS induction above about 79%, passing the limit was not always enough;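 note: 0% = DMSO vehicle median and 100% = reference compound median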
# The depositor's hits bear a star. This excerpt belongs to a sample that is enriched for hits.
SMILES,U2OS ROS induce
COc1cc2c(c(OC)c1OC)-c1cc3c(cc1[C@H](OC(C)=O)[C@H]1COC(=O)[C@@H]1C2)OCO3,50.3
C/C1=C/[C@@H](C)C/C=C/[C@H]2[C@@H]3O[C@]3(C)[C@@H](C)[C@H]3[C@H](Cc4c[nH]c5ccccc45)NC(=O)[C@]32C(=O)/C=C\C(=O)[C@@H]1O,46.8
O=C(Cn1cc(C(=O)c2ccccc2)c2ccccc21)Nc1ccc(F)cc1,0.1
C[CH2][Hg][S]c1ccccc1C(=O)O,135.9*
CC(=O)OC[C@]12C[C@H](O)C(C)=C[C@H]1O[C@@H]1[C@H](O)[C@@H](OC(C)=O)[C@@]2(C)[C@]12CO2,-2.4
O=C(NC1CN2CCC1CC2)c1cccc(Cl)c1 (configuration not stated),87.7*
C/C=C\C(=O)O[C@@H]1C[C@H]2O[C@@H]3C=C(C)C(=O)C[C@]3(C)[C@]1(C)[C@]21CO1,6.1
COC(=O)C1=COC(C)C2CN3CCc4c([nH]c5cc(OC)ccc45)C3CC12 (configuration not stated),103.3*
C[C@@H]1CN([C@@H](C)CO)C(=O)CCCn2nncc2CO[C@@H]1CN(C)C(=O)Oc1ccc2ccccc2c1,43.7
C=C(CO)C(=O)O[C@H]1C/C(C)=C\CC/C(CO)=C\[C@H]2OC(=O)C(=C)[C@H]12,72.6
O=C1NCN(c2ccccc2)C12CCN(CCCOc1ccc(F)cc1)CC2,0.0
CCCCc1nc2ccccc2c(=O)n1-c1ccc(C)cc1,-11.1
O=C(CCCN1CCC2(CC1)C(=O)NCN2c1ccccc1)c1ccc(F)cc1,98.1*
Cc1ccc(NC(=O)c2cccc(OC(=O)N(C)c3ccccc3)c2)cc1C,16.0
C=C(CO)C(=O)O[C@H]1CC(=C)[C@@H]2C[C@H](O)C(=C)[C@@H]2[C@H]2OC(=O)C(=C)[C@@H]21,96.1*
Cc1ccc2[nH]cc(CC(C)N)c2c1 (configuration not stated),-11.3
CNc1ccccc1C(=O)O,5.9
COC(=O)C12CC3CC(C(C)O)C1N(CCc1c2[nH]c2cc(OC)ccc12)C3 (configuration not stated),10.1
CN(CC(=O)Nc1ccc(Cl)cc1C(=O)c1ccccc1)S(=O)(=O)c1ccc(Cl)cc1,5.9
COc1ccc(OC)c(NC(=S)NCCc2cnc[nH]2)c1,-17.4
C[C@@H]1CN([C@H](C)CO)C(=O)CCCn2nncc2CO[C@H]1CN(C)C(=O)Oc1ccc2ccccc2c1,19.1
C/C=C(/C)C(=O)O[C@H]1C(C)=C2[C@H]([C@@H]1OC(=O)CCCCC)[C@@](C)(OC(C)=O)C[C@H](OC(=O)CCC)[C@@]1(O)[C@H]2OC(=O)[C@@]1(C)O,8.6
CC1(C)C(=O)C=C[C@@]2(C)C1C(=O)C(=O)[C@]1(C)C2CC[C@@]2(C)[C@H](c3ccoc3)C[C@H]3O[C@]321 (some centres not stated),178.5*
O=C(c1ccc2nc(N3CCCCC3)sc2c1)N1CCC2(CC1)OCCO2,-6.7
CCOC(=O)C1=C(N)Oc2c(c(=O)oc3ccccc23)C1c1ccccc1 (configuration not stated),-4.8
SMILES,U2OS ROS induce
Clc1cccc(N2CCNCC2)c1,-8.8
C=CC1C[N+]2([O-])CCC1CC2C(O)c1ccnc2ccccc12 (configuration not stated),2.2
CC(/C=C/[C@@]1(C)[C@H](C)CCC(=O)[C@@H]1C)=C\Cc1c(O)c(Cl)c(C)c(C=O)c1O,-5.4
C[C@@H]1CN([C@H](C)CO)C(=O)CCCn2nncc2CO[C@@H]1CN(C)C(=O)Oc1ccc2ccccc2c1,149.4*
CCOC(=O)C1=C(N)Oc2c(c(=O)oc3ccccc23)C12C(=O)N(CC(=O)OC)c1ccccc12 (configuration not stated),97.1*
N#CC(c1ccccc1)c1ccccc1,-19.5
OC[C@H]1O[C@@H](Oc2ccc(/C=C/c3cc(O)cc(O)c3)cc2O)[C@H](O)[C@@H](O)[C@@H]1O,-3.7
CC1=CC(=O)C2=C(C)C[C@H](O)[C@@H]3[C@H](OC(=O)[C@@H]3C)[C@@H]12,3.5
O=c1c2ccccc2nc(CSc2ncnc3ccccc23)n1-c1ccccc1F,26.6
CCC(C)(O)C(=O)O[C@H]1C(=O)O[C@@H]2C[C@H]3C(C)=CC(=O)[C@@H](O)[C@]3(C)[C@H]3[C@@]4(O)OC[C@]32[C@@H]1[C@@H](C)[C@H]4O (some centres not stated),64.3
C=C1[C@@H](C)[C@H]2[C@H](Cc3ccccc3)NC(=O)[C@]23OC(=O)/C=C\[C@H](O)CCC[C@@H](C)C/C=C/[C@H]3[C@@H]1O,-0.7
COC(=O)C1=COC(C)C2CN3CCC4(C(=O)Nc5ccccc54)C3CC12 (configuration not stated),10.3
Cc1ccc(S(=O)(=O)N2CCCCC2)cc1C(=O)Oc1cccc2cccnc12,26.0
O=[P+](c1ccccc1)c1ccccc1,-0.5
CO[C@H]1[C@H](O)[C@H](O[C@H]2CC[C@]3(C)C4CC[C@]5(C)C(C6=CC(=O)OC6)CC[C@]5(O)C4CC[C@@H]3C2)O[C@@H](C)[C@@H]1O (some centres not stated),-12.7
